Assay results published in publication PMC5540273 (PLoS ONE, 2017).
Several values for one entry are separate records, joined by “and”; a condition that tells them apart may be missing. Identical values can stand only once. Like-named read-outs stand apart in the source and are kept apart here.

Tests used:
LYN = settings: concentration: 1 μM, replicates: in singlicate; n = 1
LZK = test system: T1, LZK; settings: concentration: 1 μM, replicates: in singlicate; n = 1
T1 construct: gene MAP3K13

MAK = settings: n = 1
MAP3K15 = settings: n = 1
MAP3K1 = settings: n = 1
MAP3K2 = settings: n = 1
MAP3K3 = settings: concentration: 1 μM, replicates: in singlicate; n = 1
MAP3K4 = settings: n = 1
MAP4K2 = settings: concentration: 1 μM, replicates: in singlicate; n = 1
MAP4K3 = settings: n = 1
[1] = concentration: 1 μM, replicates: in singlicate
[2] = concentration: 1 μM,replicates: in singlicate, 1 µM
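Further: KINOMEscan kinase panel screen.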

| Structure (SMILES) | %Inh (LYN) [%] | %Inh (LZK) [%] | %Inh (MAK; [1]) [%] | %Inh (MAP3K15; [1]) [%] | %Inh (MAP3K1; [1]) [%] | %Inh (MAP3K2; [1]) [%] | %Inh (MAP3K3) [%] | %Inh (MAP3K4; [1]) [%] | %Inh (MAP4K2) [%] | %Inh (MAP4K3; [1]) [%] | %Inh (MAK; [2]) | %Inh (MAP3K15; [2]) | %Inh (MAP3K1; [2]) | %Inh (MAP3K2; [2]) | %Inh (MAP3K4; [2]) | %Inh (MAP4K3; [2]) |
| --- | --- | --- | --- | --- | --- | --- | --- | --- | --- | --- | --- | --- | --- | --- | --- | --- |
| CN1C(=O)C(Nc2ccc(Cl)c(C(=O)O)c2)=C(c2ccc(Cl)cc2)C1=O [SB-404290] | 0 | 0 | 0 | 45 | 16 | 21 | 12 | 9 | 21 | 0 | – | – | – | – | – | – |
| COc1ccc(Nc2nccc(NCCNC(=O)Nc3ccccc3F)n2)cc1 [GSK1379901] | 0 | 7 | 19 | 0 | 1 | 5 | 0 | 52 | 0 | 0 | – | – | – | – | – | – |
| Cc1cccc(-c2cc(Nc3ccncc3)c3ccccc3n2)n1 [GSK223675] | 0 | 0 | 22 | 0 | 5 | 0 | 0 | 21 | 0 | 0 | – | – | – | – | – | – |
| COC(=O)c1c(-c2ccccc2)c2cc(OC)ccc2c(=O)n1Cc1ccccc1 | 32 | 0 | 33 | 0 | 24 | 0 | 11 | 12 | 0 | 0 | – | – | – | – | – | – |
| Clc1cc(Cl)cc(Nc2ccnc(Nc3cc(Cl)cc(Cl)c3)n2)c1 [GSK175726] | 23 | 0 | 25 | 0 | 0 | 0 | 0 | 0 | 0 | 0 | – | – | – | – | – | – |
| COc1ccccc1CNC(=O)c1cc(C(=O)c2ccccc2C)c[nH]1 [GSK364507] | 0 | 0 | 7 | 3 | 6 | 15 | 0 | 32 | 0 | 0 | – | – | – | – | – | – |
| Cc1c(O)cccc1Nc1ccnc2ccc(C(F)(F)F)cc12.Cl [GW466413] | 0 | 14 | 0 | 0 | 2 | 22 | 47 | 0 | 0 | 0 | – | – | – | – | – | – |
| Cc1csc(-c2nc(Nc3ccncc3)c3ccccc3n2)n1 [GW869640] | 0 | 20 | 2 | 35 | 35 | 38 | 1 | 2 | 34 | 0 | – | – | – | – | – | – |
| Cc1ccc(-c2cc(-c3c[nH]nc3-c3ccccn3)ccn2)cc1 [GW684088] | 1 | 44 | 0 | 0 | 9 | 0 | 0 | 4 | 0 | 0 | – | – | – | – | – | – |
| COc1ccc(C2=C(Nc3cccc(C(=O)O)c3)C(=O)NC2=O)cc1 [SB-390765] | 21 | 52 | 36 | 15 | 18 | 12 | 7 | 9 | 32 | 2 | – | – | – | – | – | – |
| COc1ccc2nc(-c3cccc(C)n3)nc(Nc3ccncc3)c2c1 [GSK204919] | 0 | 0 | 25 | 0 | 22 | 0 | 0 | 9 | 0 | 12 | – | – | – | – | – | – |
| O=C1NC(=O)C(N2CCc3ccccc32)=C1c1ccccc1Cl [SB-373598] | 17 | 0 | 9 | 9 | 23 | 4 | 4 | 29 | 21 | 1 | – | – | – | – | – | – |
| COC(=O)c1c(-c2ccccc2)c2cc(C(=O)O)ccc2c(=O)n1Cc1ccccc1 | 16 | 0 | 0 | 8 | 0 | 0 | 0 | 4 | 0 | 0 | – | – | – | – | – | – |
| COc1cc2ncnc(Nc3ccc4nc(-c5ccccc5)[nH]c4c3)c2cc1OC.Cl [GW282450] | 0 | 0 | 0 | 0 | 19 | 8 | 0 | 9 | 0 | 3 | – | – | – | – | – | – |
| CC(C)(C)c1ccc(C(=O)Nc2cn3cc(-c4cccnc4)ccc3n2)cc1 | 16 | 0 | 46 | 46 | 1 | 9 | 26 | 17 | 0 | 5 | – | – | – | – | – | – |
| COc1cc2ncn(-c3cc(OCC4CCCO4)c(C(N)=O)s3)c2cc1OC (centres unmarked) [GSK204607] | 0 | 0 | 9 | 0 | 50 | 0 | 0 | 0 | 0 | 70 | – | – | – | – | – | – |
| Cn1cncc1-c1ccc2ncnc(Nc3ccc(OCc4ccccc4)cc3)c2c1 [GW320571] | 2 | 0 | 15 | 0 | 18 | 10 | 0 | 19 | 0 | 16 | – | – | – | – | – | – |
| Fc1cc(Cl)ccc1Nc1ccnc2cc(I)ccc12 [GW551191] | 14 | 0 | 40 | 0 | 7 | 0 | 0 | 0 | 0 | 0 | – | – | – | – | – | – |

| Structure (SMILES) | %Inh (LYN) [%] | %Inh (LZK) [%] | %Inh (MAK; [1]) [%] | %Inh (MAP3K15; [1]) [%] | %Inh (MAP3K1; [1]) [%] | %Inh (MAP3K2; [1]) [%] | %Inh (MAP3K3) [%] | %Inh (MAP3K4; [1]) [%] | %Inh (MAP4K2) [%] | %Inh (MAP4K3; [1]) [%] | %Inh (MAK; [2]) | %Inh (MAP3K15; [2]) | %Inh (MAP3K1; [2]) | %Inh (MAP3K2; [2]) | %Inh (MAP3K4; [2]) | %Inh (MAP4K3; [2]) |
| --- | --- | --- | --- | --- | --- | --- | --- | --- | --- | --- | --- | --- | --- | --- | --- | --- |
| Cc1ccccc1-n1cnc2c(N)ncnc21 [SKF-97510] | 0 | 0 | 0 | 0 | 0 | 0 | 0 | 0 | 0 | 0 | – | – | – | – | – | – |
| Cc1cccc(-c2nc(Nc3ccncc3)c3ccccc3n2)n1 [GW855857] | 0 | 0 | 0 | 0 | 0 | 0 | 0 | 16 | 0 | 0 | – | – | – | – | – | – |
| CS(=O)(=O)c1ccc(-c2c(-c3ncn[nH]3)sc(N3CCOCC3)c2C#N)cc1 | 0 | 0 | 36 | 0 | 26 | 6 | 27 | 2 | 0 | 0 | – | – | – | – | – | – |
| CS(=O)(=O)c1ccc(-c2nc3n(c2-c2ccncc2)CCC3)cc1 [SKF-105942] | 3 | 0 | 25 | 0 | 0 | 3 | 0 | 35 | 0 | 2 | – | – | – | – | – | – |
| NC(=O)c1nnc2ccccc2c1N | 5 | 0 | 23 | 30 | 28 | 31 | 34 | 15 | 20 | 4 | – | – | – | – | – | – |
| Cl.Oc1ccc(-c2nc(-c3ccccc3)[nH]c2-c2ccncc2)cc1 [SB-428218] | 33 | 47 | 18 | 0 | 0 | 0 | 0 | 7 | 0 | 0 | – | – | – | – | – | – |
| Cc1cccc(-c2nc(Nc3ccc4[nH]ncc4c3)c3ccccc3n2)n1 [GW857175] | 17 | 10 | 0 | 0 | 38 | 36 | 0 | 14 | 39 | 0 | – | – | – | – | – | – |
| O=S(=O)(c1ccc(-c2ccnc3[nH]ccc23)cc1)N1CCCC1 [GSK846226] | 0 | 0 | 24 | 0 | 14 | 7 | 0 | 0 | 0 | 0 | – | – | – | – | – | – |
| Cc1ccc(C(=O)Nc2ccc(Nc3ccnc4cc(-c5ccccn5)ccc34)cc2O)cc1.Cl [GW440146] | 44 | 10 | 25 | 21 | 3 | 0 | 0 | 25 | 0 | 0 | – | – | – | – | – | – |
| CCCc1ccc(S(=O)(=O)NC2CCN(c3ccnc(Nc4ccc(F)cc4)n3)C2)cc1 (centres unmarked) [GSK1379715] | 0 | 0 | 60 | 0 | 15 | 2 | 0 | 44 | 0 | 1 | – | – | – | – | – | – |
| Cn1ccc2ncnc(Oc3ccc(Nc4nc5ccccc5[nH]4)cc3)c21 | 0 | 0 | 5 | 0 | 0 | 0 | 0 | 0 | 0 | 9 | – | – | – | – | – | – |
| Nc1ncnc2[nH]c(-c3ccccc3)nc12 [AH5015] | 7 | 0 | 0 | 0 | 16 | 0 | 0 | 0 | 0 | 0 | – | – | – | – | – | – |
| CSc1nn2c(=O)cc(N3CCOCC3)nc2n1Cc1cccc(C(F)(F)F)c1C [GSK2363608] | 0 | 0 | – | – | – | – | 0 | – | 0 | – | 24% and 15% | 5% and 0% | 12% and 6% | 10% and 13% | 18% and 30% | 0% and 10% |
| Cc1cccc(-c2nc(Nc3cccc(C(N)=O)c3)c3ccccc3n2)n1 [GW876019] | 0 | 0 | 0 | 0 | 3 | 0 | 26 | 0 | 0 | 0 | – | – | – | – | – | – |
| Cn1ccc2ncnc(Oc3cccc(C(=O)Nc4ccccc4)c3)c21 | 9 | 0 | 8 | 0 | 0 | 11 | 0 | 0 | 2 | 15 | – | – | – | – | – | – |
| Cc1cccc(-c2nc(-c3ccc(S(C)(=O)=O)cc3)sc2-c2ccnc(NCCc3ccccc3)c2)c1 | 5 | 2 | 0 | 10 | 0 | 0 | 0 | 16 | 15 | 0 | – | – | – | – | – | – |
| Nc1nc(-c2nccs2)c(-c2ccnc3ccccc23)s1 [GW693542] | 3 | 3 | 46 | 0 | 13 | 0 | 0 | 27 | 0 | 0 | – | – | – | – | – | – |
